The text below walks through data of PubChem BioAssay.

Active and inactive are the calls of the source.

Experiment [1] concerns Plasmodium falciparum Sir2 (PF13_0152, Sir2A). Briefly: Plasmodium falciparum Sir2A binding compounds – biochemical, small-molecule microarray, 635 nm fluorescence, primary screen (AID 1098).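 Also: score merges spot fluorescence intensity with its signal-to-noise ratio.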 The settings on record: fluorescence 635 nm, higher = more signal.
Experiment [2] in a line: probe aDKK1 binding to arrayed compounds – biochemical, biotinylated probe, 635/667 nm fluorescence, primary screen (AID 1099).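 Also: score merges 667nm spot fluorescence with signal to noise across triplicate slides.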 The settings on record: small-molecule microarray, higher = more signal.
A short description of experiment [3]: probe aCHRDL2 binding to arrayed compounds – biochemical, biotinylated probe, 635/667 nm fluorescence, primary screen (AID 1100). To be noted: small-molecule microarray, higher = more signal.
A short description of experiment [4]: change in splice reporter luminescence, either direction, cell-based, HEK293, spliceosome inhibition project, primary screen (AID 1101).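 Also: HEK293 cells carrying a splicing-competent luciferase reporter gene; test concentration not given here.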 To be noted: HEK293 splicing luciferase reporter, 24 h, higher = more signal, called active from +8 up or from −8 down. On the technique in general: A reporter such as luciferase makes a cellular process visible.
The target of experiment [5] is Fibroblast growth factor 10 (Homo sapiens) (UniProt O15520). Briefly: compounds binding fibroblast growth factor 10 – biochemical, small-molecule microarray, 635 nm fluorescence, primary screen (AID 1102). To be noted: FGF10 binding, fluorescence 635 nm, higher = more signal.
The test system of experiment [6] is glycogen synthase kinase-3 (GSK3A per assay name; protocol says GSK3B). Briefly: compounds binding glycogen synthase kinase-3 – biochemical, small-molecule microarray, 635 nm fluorescence, GSK3A, primary screen (AID 1103). Also: the record names both GSK3A and GSK3B. To be noted: fluorescence 635 nm, higher = more signal.
Experiment [7] concerns the target Epidermal growth factor receptor (Homo sapiens) (UniProt P00533). Briefly: compounds binding epidermal growth factor receptor – biochemical, small-molecule microarray, 635 nm fluorescence, primary screen (AID 1104).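 Also: score merges 667 nm emission intensity with spot signal to noise over triplicate slides.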 The settings on record: EGFR binding, higher = more signal.
In experiment [8] the target is Follistatin-related protein 3 (Homo sapiens) (UniProt O95633). Put plainly: compounds binding follistatin-related protein 3 – biochemical, small-molecule microarray, 635 nm fluorescence, primary screen (AID 1105).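 Also: score merges emission near 667 nm and signal to noise per printed spot across three slides.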 To be noted: FSTL3 binding, higher = more signal.
The target of experiment [9] is Dickkopf-related protein 1 (Homo sapiens) (UniProt O94907). Put plainly: small molecules binding DKK1 protein – biochemical, small-molecule microarray, 635 nm fluorescence scan, primary screen (AID 1106).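 Also: score merges emission near 667 nm with signal to noise over three replicate slides.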 The settings on record: higher = more signal.
In experiment [10] the test system is Inhibin beta A chain (activin A). Briefly: small molecules binding activin A – biochemical, small-molecule microarray, 635 nm fluorescence scan, primary screen (AID 1107).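 Also: mouse activin A protein probed at 4.33 µg/mL on printed slides; score merges bound-protein fluorescence near 667 nm with spot signal-to-noise.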 The settings on record: INHBA, higher = more signal.
In experiment [11] the test system is Human papillomavirus type 1a protein E7 (residues 44-93). Put plainly: small molecules binding HPV E7 44-93 – biochemical, small-molecule microarray, residues 44-93, 635 nm fluorescence, primary screen (AID 1108).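 Also: E7 fragment applied at 1 µg/mL in TBST for 1 h at 4 C; score combines spot fluorescence with its signal to noise ratio.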 To be noted: fluorescence 635 nm, higher = more signal.
Experiment [12] in a line: hepatitis C replication reporter changes, two-sided – Huh7 cells, luciferase reporter, HCV replication inhibitor project, primary screen (AID 1109).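 Also: huh7 hepatoma cells harbouring a luciferase neomycin HCV replicon reporter; luciferase luminescence as measure of HCV replicon replication; test concentration not given here.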 To be noted: Huh7 HCV replicon luciferase reporter, 48 h; higher = more signal.
In experiment [13] the target is Left-right determination factor 2 (Homo sapiens) (UniProt O00292). Briefly: small molecules binding LEFTY2 protein – biochemical, small-molecule microarray, 635 nm fluorescence scan, primary screen (AID 1110). To be noted: higher = more signal.
The target in experiment [14] is Calmodulin-1 (Homo sapiens) (UniProt P0DP23). Briefly: small molecules binding calmodulin-1 with EGTA – biochemical, small-molecule microarray, Cy5-labelled CALM1, profiling panel (AID 1111).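 Also: labelled calmodulin applied in Tris saline Tween buffer holding calcium plus EGTA and DTT.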 To be noted: Cy5-CALM1 binding fluorescence, higher = more signal.
For experiment [15] the target is unchanged. Put plainly: small molecules binding Ca-loaded calmodulin-1 – biochemical, small-molecule microarray, Cy5-labelled CALM1, plus calcium, artefact control for SMM control-protein annotation, profiling panel (AID 1112).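 Also: score merges spot fluorescence with signal to noise from triplicate slides.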 The settings on record: Cy5-CALM1 binding fluorescence, higher = more signal.
The nature of experiment [16]: probe aWnt5a binding to arrayed compounds – biochemical, biotinylated probe, 635/667 nm fluorescence, primary screen (AID 1113).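 Also: score merges 667 nm fluorescence intensity with signal-to-noise per printed feature.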 To be noted: small-molecule microarray, higher = more signal.
Experiment [17] is described as follows: probe aShh binding to arrayed compounds – biochemical, biotinylated probe, 635/667 nm fluorescence, primary screen (AID 1114).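 Also: probe is biotin-labelled aShh protein from a stem cell growth factor screen; measures binding of labelled protein to compounds printed on the slide; score merges feature fluorescence at 667 nm with signal-to-noise.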 The settings on record: small-molecule microarray, higher = more signal.
Experiment [18] is described as follows: probe aNog binding to arrayed compounds – biochemical, biotinylated probe, 635/667 nm fluorescence, primary screen (AID 1115).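 Also: probe is biotinylated aNog protein used at 0.15 µg/mL for 1 h at 4 C; z-score combines 667 nm fluorescence of each spot with its signal to noise.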 To be noted: small-molecule microarray, higher = more signal.
Experiment [19] has as its target Torsin-1A-interacting protein 1 (Homo sapiens) (UniProt Q5JTV8). Briefly: compound microarray binding of lysate hLAP1 – cell lysate, small-molecule microarray, COS7 lysate, 635/667 nm fluorescence, primary screen (AID 1116). To be noted: 635 nm fluorescence, higher = more signal.
Experiment [20] has as its target Alpha-bungarotoxin (Bungarus multicinctus) (UniProt P60615). Put plainly: compounds binding labelled alpha-BTX control protein – biochemical, small-molecule microarray, Alexa647 label, 635/667 nm fluorescence, artefact control for SMM control protein annotation, profiling panel (AID 1117). To be noted: alpha-BTX-A647 binding fluorescence, higher = more signal.

Torsin-1A-interacting protein 1 (Homo sapiens), sequence (Q5JTV8 whole entry, looked up): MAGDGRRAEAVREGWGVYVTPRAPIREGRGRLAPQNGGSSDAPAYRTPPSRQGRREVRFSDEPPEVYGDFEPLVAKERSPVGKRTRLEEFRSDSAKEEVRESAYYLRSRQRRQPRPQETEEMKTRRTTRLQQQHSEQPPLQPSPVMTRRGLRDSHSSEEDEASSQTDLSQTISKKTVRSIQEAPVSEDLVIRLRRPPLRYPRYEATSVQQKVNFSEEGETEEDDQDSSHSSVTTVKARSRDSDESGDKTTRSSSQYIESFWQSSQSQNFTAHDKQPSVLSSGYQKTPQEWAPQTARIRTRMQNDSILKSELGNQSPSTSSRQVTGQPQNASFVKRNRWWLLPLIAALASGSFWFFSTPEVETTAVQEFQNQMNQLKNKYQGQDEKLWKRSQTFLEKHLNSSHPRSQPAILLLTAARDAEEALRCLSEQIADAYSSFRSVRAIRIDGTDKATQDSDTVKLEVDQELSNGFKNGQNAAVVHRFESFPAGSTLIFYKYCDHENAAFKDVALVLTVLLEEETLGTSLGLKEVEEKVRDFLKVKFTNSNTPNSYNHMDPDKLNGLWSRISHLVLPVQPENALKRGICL
Epidermal growth factor receptor (Homo sapiens), sequence (P00533 whole entry, looked up): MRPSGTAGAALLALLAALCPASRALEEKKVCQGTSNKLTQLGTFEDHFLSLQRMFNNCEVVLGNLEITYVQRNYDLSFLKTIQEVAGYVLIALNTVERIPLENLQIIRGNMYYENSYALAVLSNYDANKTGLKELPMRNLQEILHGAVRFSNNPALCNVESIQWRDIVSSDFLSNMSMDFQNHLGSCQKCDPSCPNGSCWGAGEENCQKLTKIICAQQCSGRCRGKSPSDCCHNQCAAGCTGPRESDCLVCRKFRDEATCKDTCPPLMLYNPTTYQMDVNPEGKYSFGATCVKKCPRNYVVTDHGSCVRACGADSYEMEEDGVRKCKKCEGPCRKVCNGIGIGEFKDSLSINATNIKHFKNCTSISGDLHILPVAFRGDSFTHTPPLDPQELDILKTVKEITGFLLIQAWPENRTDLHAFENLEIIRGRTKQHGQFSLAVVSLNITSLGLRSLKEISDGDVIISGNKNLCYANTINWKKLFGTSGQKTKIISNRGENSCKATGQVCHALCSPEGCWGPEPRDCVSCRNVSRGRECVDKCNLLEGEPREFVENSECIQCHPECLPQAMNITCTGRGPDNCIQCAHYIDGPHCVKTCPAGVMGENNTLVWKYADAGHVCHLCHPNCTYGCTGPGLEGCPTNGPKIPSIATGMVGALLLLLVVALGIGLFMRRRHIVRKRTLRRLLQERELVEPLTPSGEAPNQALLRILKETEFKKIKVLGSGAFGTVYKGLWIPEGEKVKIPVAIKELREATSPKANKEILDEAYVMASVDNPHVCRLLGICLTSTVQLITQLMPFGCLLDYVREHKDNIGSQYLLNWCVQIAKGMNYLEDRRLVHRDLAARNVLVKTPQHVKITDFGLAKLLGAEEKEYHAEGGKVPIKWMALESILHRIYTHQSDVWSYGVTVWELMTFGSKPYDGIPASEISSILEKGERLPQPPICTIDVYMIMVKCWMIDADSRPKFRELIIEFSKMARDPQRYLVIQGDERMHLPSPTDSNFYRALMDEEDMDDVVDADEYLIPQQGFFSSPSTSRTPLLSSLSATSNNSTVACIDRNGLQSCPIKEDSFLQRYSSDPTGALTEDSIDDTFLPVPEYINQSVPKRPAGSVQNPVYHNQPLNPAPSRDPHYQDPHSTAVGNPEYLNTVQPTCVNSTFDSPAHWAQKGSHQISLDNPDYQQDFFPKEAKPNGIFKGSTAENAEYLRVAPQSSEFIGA
Follistatin-related protein 3 (Homo sapiens), sequence (O95633 whole entry, looked up): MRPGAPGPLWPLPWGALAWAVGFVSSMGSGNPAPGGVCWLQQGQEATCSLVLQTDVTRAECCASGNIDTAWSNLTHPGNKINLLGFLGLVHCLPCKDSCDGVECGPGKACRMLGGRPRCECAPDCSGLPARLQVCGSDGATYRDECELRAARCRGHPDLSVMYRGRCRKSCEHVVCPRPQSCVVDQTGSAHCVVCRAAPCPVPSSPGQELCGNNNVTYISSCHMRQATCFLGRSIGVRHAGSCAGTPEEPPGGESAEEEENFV
Left-right determination factor 2 (Homo sapiens), sequence (O00292 whole entry, looked up): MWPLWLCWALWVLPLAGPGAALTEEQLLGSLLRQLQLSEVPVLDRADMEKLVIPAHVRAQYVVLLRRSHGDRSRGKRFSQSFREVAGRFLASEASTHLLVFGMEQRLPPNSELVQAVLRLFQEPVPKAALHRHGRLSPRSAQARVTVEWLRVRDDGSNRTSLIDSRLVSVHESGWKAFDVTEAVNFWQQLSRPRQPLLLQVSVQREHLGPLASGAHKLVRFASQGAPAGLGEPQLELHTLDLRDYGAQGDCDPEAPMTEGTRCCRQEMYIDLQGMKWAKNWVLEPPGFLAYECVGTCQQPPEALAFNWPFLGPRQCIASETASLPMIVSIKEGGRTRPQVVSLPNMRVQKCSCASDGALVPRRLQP
Dickkopf-related protein 1 (Homo sapiens), sequence (O94907 whole entry, looked up): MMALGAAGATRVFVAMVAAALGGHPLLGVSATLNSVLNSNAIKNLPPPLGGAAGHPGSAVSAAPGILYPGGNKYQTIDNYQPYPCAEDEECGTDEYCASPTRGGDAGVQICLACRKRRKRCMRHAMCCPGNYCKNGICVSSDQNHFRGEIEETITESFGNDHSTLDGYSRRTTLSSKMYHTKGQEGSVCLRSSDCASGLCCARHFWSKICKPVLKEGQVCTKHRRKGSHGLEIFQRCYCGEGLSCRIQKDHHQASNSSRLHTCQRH
Alpha-bungarotoxin (Bungarus multicinctus), sequence (P60615 whole entry, looked up): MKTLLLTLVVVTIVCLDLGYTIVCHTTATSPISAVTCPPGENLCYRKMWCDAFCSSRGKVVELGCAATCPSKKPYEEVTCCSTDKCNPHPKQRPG
Fibroblast growth factor 10 (Homo sapiens), sequence (O15520 whole entry, looked up): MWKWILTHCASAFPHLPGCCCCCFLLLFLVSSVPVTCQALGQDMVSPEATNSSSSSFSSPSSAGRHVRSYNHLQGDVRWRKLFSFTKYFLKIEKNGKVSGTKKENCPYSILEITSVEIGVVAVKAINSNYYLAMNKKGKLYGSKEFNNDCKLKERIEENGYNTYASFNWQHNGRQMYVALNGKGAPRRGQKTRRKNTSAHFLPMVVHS

Turning to `COC(=O)C1=C(C)[C@@H](O)[C@@H](C)[C@H](c2c(OC)c(OC)c(C)c(OC)c2OC)O1`, the composite z-score in experiment [1] is 0.191; in experiment [2] it was -0.27; in experiment [3], -0.595; in experiment [5], 0.256; in experiment [6], -0.419; in [7], 0.269. Also, the composite z-score in experiment [8] was 0.398; in [9], 0.56; in experiment [10], 0.394; in experiment [11], -0.685; in experiment [13], 0.494; in experiment [14], -0.628. Also, the composite z-score in [15] is -0.787; in [16], -0.171; in experiment [17] it was -0.0011; in experiment [18], -0.135; in experiment [19] it was 0.272; in [20] it was 0.138. The z-score was -0.361 (inactive) in [4] and -0.566 in experiment [12].

For `COCCOC(=O)N1C(=O)[C@@]2(c3cc(C#Cc4ccc(OC)cc4)ccc31)[C@H](c1ccc(O)cc1)N1[C@H](c3ccccc3)[C@H](c3ccccc3)OC(=O)[C@H]1[C@@H]2C(N)=O`, the composite z-score in [1] was 1.49; in experiment [2], -0.0422; in experiment [3], -0.21; in experiment [5], 1.1; in experiment [6], 1.25; in [7], 0.655. Also, the composite z-score in experiment [8] was found to be 1.4; in [9], 0.56; in [10], 0.213; in [11], 1.44; in experiment [13] it was 0.599; in experiment [14], 1.06. Also, the composite z-score is -0.139 in experiment [15]; 0.0045 in experiment [16]; 0.149 in [17]; -0.694 in experiment [18]; 0.743 in [19]; 1.16 in experiment [20]. For the same compound, the results for the z-score in experiment [4] and in experiment [12] were -1.95 (inactive) and -2.02, respectively.

Turning to `CN1C(=O)C2C=CC(C(O)c3ccc(Br)cc3)N(N(c3ccccc3)c3ccccc3)C2C1=O` (stereo not given), the composite z-score in [1] was 0.259; in experiment [2], 0.359; in experiment [3] it was 1.04; in experiment [5] it was -0.14; in experiment [6] it was -0.0403; in experiment [7], -0.211. Besides, the composite z-score was 0.0397 in [8]; -0.626 in experiment [9]; 1.26 in [10]; 0.962 in experiment [11]; -0.0937 in experiment [13]; 1.16 in experiment [14]. For the same compound, the composite z-score worked out at 0.428 in [15]; 0.0873 in [16]; 0.0639 in experiment [17]; 0.654 in experiment [18]; 0.513 in [19]; 1.12 in experiment [20]. For the same compound, the z-score is 0.605 (inactive) in [4] and -1.01 in [12].

Take `COC(=O)[C@@H]1CC[C@H](C)[C@@H](c2ccc(C)cc2)N1C(=O)c1ccc(C=NOC[C@@H](O)COCc2ccco2)cc1`: the composite z-score in experiment [1] was -0.525; in [2] it was -0.456; in experiment [3], 0.675; in experiment [5] it was -1.43; in [6], -1.79; in experiment [7] it was -1.3. Also, the composite z-score was -2.16 in experiment [8]; -0.5 in experiment [9]; 1.87 in experiment [10]; -1.6 in experiment [11]; 0.283 in experiment [13]; -1.22 in experiment [14]. In addition, the composite z-score in experiment [15] is -1.22; in experiment [16], -0.21; in [17], -0.2; in experiment [18], -0.788; in experiment [19], -1.63; in experiment [20], -1.25. Moreover, the z-score in experiment [4] was -0.0402 (inactive); in [12], -2.42.

Turning to `O=C(CS)NCCCCCNC(=O)[C@@H]1C[C@@H]2C(=O)N[C@@H](Cc3ccccc3)C(=O)N2[C@@H]1c1ccc(O)cc1`, the composite z-score in [1] is 1; in experiment [2] it was 0.121; in experiment [3], 0.526; in [5], 1.02; in experiment [6], 1.17; in experiment [7] it was -0.146. Further, the composite z-score in experiment [8] was 0.265; in experiment [9] it was 0.325; in [10], -0.516; in experiment [11], 0.985; in experiment [13], 0.514; in experiment [14], 0.283. Moreover, the composite z-score in experiment [15] was -0.11; in [16], 0.0004; in experiment [17], 0.149; in experiment [18], -0.122; in experiment [19] it was 0.858; in experiment [20], 1.48. The z-score in experiment [4] is 0.339 (inactive); in [12], -0.374.

For the compound `C#CCCCON=C1C[C@@H](O)[C@@H](O)[C@@H]2[C@@H]3C(=O)N(c4cccc(Oc5ccccc5)c4)C(=O)[C@@H]3CC[C@@H]12`, the composite z-score in [1] was 0.632; in [2], -0.178; in experiment [3], 0.0505; in [5] it was 0.985; in [6] it was 0.548; in experiment [7] it was 0.213. For the same compound, the composite z-score in experiment [8] was 0.802; in experiment [9] it was -0.0498; in [10] it was -0.211; in experiment [11], 1.3; in experiment [13], 0.159; in [14], 0.298. Besides, the composite z-score in [15] is -0.285; in experiment [16], -0.0808; in experiment [17], -0.0709; in [18] it was -0.183; in experiment [19], 0.0847; in [20], 0.724. For the same compound, the z-score in experiment [4] is -0.417 (inactive); in experiment [12], -0.497.
